Assay results taken from PubChem BioAssay AID1159580 (chemical genetic matrix, 2015).
Where “and” joins values, the source holds several entries; their conditions need not be identical. Equal entries are not always repeated. Out of some 5,500 compounds screened, about 2,000 (36%) were called active. Inconclusive results (about 18%) are left out. Cut-off read from the data, not from the text of the source: active = normalized growth mostly below about 0.91 (no sharp cut-off); inconclusive = no clear call, values can overlap the other calls; inactive = mostly above about 0.92. Some of the results follow.

Test: chemical genetic growth profiling, strain panel (AID 1159580);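 note: tested at 20 µM; growth read once vehicle control cultures reached saturation at 30 °C; 1 = growth at the plate median or of vehicle wells; lower values mean less growth of the strain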
Details: S. cerevisiae deletion strains, growth OD

Measured: normalized growth

Nc1ccc(C(=O)O)c(O)c1
inactive: locus YAL021C, strain ccr4, stronger effect = lower value 0.972 | locus YAL026C, strain drs2, stronger effect = lower value 1 | locus YAL030W, strain snc1, stronger effect = lower value 1 | locus YBL061C, strain skt5, stronger effect = lower value 0.989 | locus YBR009C, strain hhf1, stronger effect = lower value 1.02 | locus YBR021W, strain FUR4, stronger effect = lower value 1.01 | locus YBR023C, strain chs3, stronger effect = lower value 0.984 | locus YBR171W, strain sec66, stronger effect = lower value 0.98 | locus YBR229C, strain ROT2, stronger effect = lower value 1 | locus YBR231C, strain swc5, stronger effect = lower value 1 | locus YBR279W, strain paf1, stronger effect = lower value 0.996 | locus YCL011C, strain gbp2, stronger effect = lower value 0.991 | locus YCL016C, strain dcc1, stronger effect = lower value 0.965 | locus YCL029C, strain bik1, stronger effect = lower value 0.997 | locus YCL061C, strain MRC1, stronger effect = lower value 0.979 | locus YCL069W, strain vba3, stronger effect = lower value 0.99 | locus YCR088W, strain abp1, stronger effect = lower value 0.997 | locus YDL005C, strain med2, stronger effect = lower value 0.989 | locus YDL035C, strain GPR1, stronger effect = lower value 1.02 | locus YDL040C, strain nat1, stronger effect = lower value 0.99 | locus YDL074C, strain BRE1, stronger effect = lower value 1.01 | locus YDL101C, strain DUN1, stronger effect = lower value 1.01 | locus YDL134C, strain PPH21, stronger effect = lower value 1 | locus YDL185W, strain tfp1, stronger effect = lower value 1 | locus YDL192W, strain arf1, stronger effect = lower value 0.994 | locus YDR001C, strain nth1, stronger effect = lower value 0.989 | locus YDR069C, strain doa4, stronger effect = lower value 1 | locus YDR101C, strain arx1, stronger effect = lower value 1.01 | locus YDR137W, strain rgp1, stronger effect = lower value 0.959 | locus YDR150W, strain NUM1, stronger effect = lower value 1.01 | locus YDR159W, strain sac3, stronger effect = lower value 1.02 | locus YDR162C, strain NBP2, stronger effect = lower value 1.01 | locus YDR195W, strain ref2 0.996 | locus YDR297W, strain sur2, stronger effect = lower value 1.01 | locus YDR318W, strain mcm21, stronger effect = lower value 1.01 | locus YDR334W, strain swr1, stronger effect = lower value 0.98 | locus YDR335W, strain msn5, stronger effect = lower value 0.993 | locus YDR388W, stronger effect = lower value 1 | locus YDR392W, strain spt3, stronger effect = lower value 0.931 | locus YDR502C, strain sam2, stronger effect = lower value 0.998 | locus YEL003W, strain gim4, stronger effect = lower value 1.02 | locus YEL037C, strain rad23, stronger effect = lower value 1 | locus YEL061C, strain CIN8 (second series), stronger effect = lower value 0.994 | locus YEL061C, strain CIN8, stronger effect = lower value 1.01 | locus YER015W, strain faa2, stronger effect = lower value 0.999 | locus YER016W, strain bim1, stronger effect = lower value 1 | locus YER110C, stronger effect = lower value 1 | locus YER111C, strain swi4, stronger effect = lower value 0.984 | locus YER155C, strain BEM2 (second series), stronger effect = lower value 1 | locus YER155C, strain BEM2, stronger effect = lower value 1 | locus YER167W, strain BCK2, stronger effect = lower value 1.01 | locus YFR010W, strain ubp6, stronger effect = lower value 1 | locus YGL078C, strain dbp3, stronger effect = lower value 0.995 | locus YGL086W, strain mad1, stronger effect = lower value 0.997 | locus YGL167C, strain pmr1, stronger effect = lower value 0.992 | locus YGL173C, strain kem1, stronger effect = lower value 0.99 | locus YGL227W, strain vid30, stronger effect = lower value 0.991 | locus YGL240W, strain doc1, stronger effect = lower value 0.997 | locus YGL248W, strain PDE1, stronger effect = lower value 0.999 | locus YGL253W, strain hxk2, stronger effect = lower value 0.978 | locus YGR135W, strain pre9, stronger effect = lower value 0.993 | locus YGR252W, strain gcn5, stronger effect = lower value 0.959 | locus YHR013C, strain ard1, stronger effect = lower value 0.961 | locus YHR027C, strain rpn1, stronger effect = lower value 0.997 | locus YHR030C, strain SLT2, stronger effect = lower value 0.974 and 1.01 and 1.07 | locus YHR079C, strain IRE1 (second series), stronger effect = lower value 1 | locus YHR079C, strain IRE1, stronger effect = lower value 1.02 and 1.04 | locus YHR094C, strain hxt1, stronger effect = lower value 0.997 | locus YHR129C, strain ARP1, stronger effect = lower value 1.01 | locus YHR142W, strain chs7, stronger effect = lower value 0.964 | locus YHR200W, strain rpn10, stronger effect = lower value 0.999 | locus YIL066C, strain RNR3, stronger effect = lower value 1.03 | locus YIL073C, strain SPO22, stronger effect = lower value 1.04 | locus YIL125W, strain kgd1, stronger effect = lower value 1 | locus YIR030C, strain dcg1, stronger effect = lower value 1 | locus YJL092W, strain hpr5, stronger effect = lower value 0.984 | locus YJL095W, strain BCK1 (second series), stronger effect = lower value 0.997 | locus YJL095W, strain BCK1, stronger effect = lower value 0.994 and 1.01 and 1.04 | locus YJL115W, strain asf1, stronger effect = lower value 0.99 | locus YJL129C, strain trk1, stronger effect = lower value 0.968 | locus YJL134W, strain LCB3, stronger effect = lower value 1.01 | locus YJL154C, strain vps35, stronger effect = lower value 0.99 | locus YJL164C, strain tpk1, stronger effect = lower value 1.01 | locus YJL166W, strain qcr8, stronger effect = lower value 0.962 | locus YJL168C, strain set2, stronger effect = lower value 1 | locus YJL187C, strain SWE1 (second series), stronger effect = lower value 1.01 | locus YJL187C, strain SWE1, stronger effect = lower value 0.999 | locus YJR043C, strain POL32, stronger effect = lower value 1.01 | locus YJR066W, strain TOR1, stronger effect = lower value 0.963 and 0.985
